# Results from PubChem BioAssay AID2314 (National Center for Advancing Translational Sciences (NCATS), 2010).
# “And” between values parts separate entries of the source, which are not always exact repeats. Equal values may be shown once. Screen size: about 300,000 compounds; about 37,000 (12%) were called active. The full list was thinned out, with actives kept by preference. Unmarked numbers belong to inactive results. Cut-off read from the data, not from the text of the source: active = max response mostly above about 13% (no sharp cut-off); inactive = mostly below about 14%.
# Assay: Cycloheximide Counterscreen for Small Molecule Inhibitors of Shiga Toxin; note: read at 38.3 µM for the half of the compounds with a filed dose; 0% is about no effect
# Settings: cell reporter, cycloheximide protein synthesis inhibition counterscreen; hits give high values
row,Compound,max response
1,O=C(NC(=O)c1ccccc1)NC(=O)c1ccccc1,8.89%
2,CC(C)c1c(C(=O)N/N=C/c2ccc(-c3ccccc3)cc2)nnn1-c1nonc1N,-10.6%
3,C=CCSc1nnc(NC(=O)c2ccc(NC(C)=O)cc2)s1,14.5% (active)
4,O=C(CSc1nnc(SCc2ccc(Cl)cc2)s1)N/N=C/c1ccccc1Cl,12.5% (active)
5,Cc1ccc(S(=O)(=O)N2CCN(C)CC2)cc1C(=O)NC1CCCCC1,-0.406%
6,COc1ccc(/C=C/C(=O)Nc2ccc3c(c2)OCCO3)cc1OC,34.3% (active)
7,O=C(O)CCCc1ccccc1,-4.62% and -1.89%
8,COc1cc(C(=O)N2CCN(C)CC2)cc(OC)c1OC,-1.54%
9,Cc1ccc(-n2ncc3c2CCCC3NC(=O)c2cnccn2)cc1C (stereo unspecified),9.44%
10,CCCCSCCCNC(=O)C1CCC(CNS(=O)(=O)c2ccc(NC(C)=O)cc2)CC1 (stereo unspecified),0.78%
11,CC1=C(C)CC(C(=O)NNC(=O)c2csc3c2CCC(C(C)(C)C)C3)C(C(=O)O)C1 (stereo unspecified),-0.879%
12,CCC(=O)Oc1cccc(C(=O)Nc2ccc(-c3nnc(-c4ccco4)o3)cc2)c1,35.2% (active)
13,CN(CC(=O)Nc1c(Cl)cccc1Cl)C(=O)c1ccncc1,-0.763%
14,COc1c(C(C)C)oc2cc3oc(=O)ccc3cc12,60.5% (active)
15,COc1ccc(S(=O)(=O)N(CC(=O)N/N=C/c2ccccc2C(=O)O)c2ccccc2OC)cc1,1.7%
16,COc1cc2nc(Cl)nc(NCCO)c2cc1OC,-1.72%
17,O=C(CSc1nc2nccnc2c(=O)n1Cc1cccs1)Nc1ccccc1F,18.8%
18,CC(NC(=O)c1ccco1)c1ccc2c(c1)OCO2 (stereo unspecified),-2.24%
19,COC(=O)[C@@H](NC(=O)Nc1cc(Cl)ccc1C)C(C)C,-5.71%
20,COc1ccccc1C(=O)Nc1ccnn1C1CCN(C(=O)C(C)(C)C)CC1,2.22%
21,CCOc1ccc(CCNC(=O)Nc2ccccc2)cc1OCC,6.01%
22,CCN(CC)C(=O)CN(c1cccc(OC)c1)S(=O)(=O)c1ccc(C)cc1,1.38%
23,COc1ccc(N2CCN(C(=O)CSc3nc4cc(OC)c(OC)cc4cc3C#N)CC2)cc1,2.1%
24,O=C1Oc2ccccc2C(=O)/C1=C/c1ccccc1O,12.4%
25,CCNC(=O)CCc1nc(-c2ccc(C(C)(C)C)cc2)no1,34.3% (active)
26,O=C(NCc1ccccc1)C1=C[C@@H](c2ccc(C(F)(F)F)cc2)C[C@@H](OCc2ccc(CO)cc2)O1,6.43%

row,Compound,max response
1,CC(C)(C)C(=O)N(Cc1ccccc1)c1ccccn1,0.801%
2,COc1cccc(CNC(=O)C2CCCN(S(=O)(=O)N3CC(C)CC(C)C3)C2)c1 (stereo unspecified),3.03%
3,COc1ccc(CCNC(=O)C2CCCN2C(=O)Nc2ccccc2)cc1OC (stereo unspecified),-1.21%
4,CC(=O)Cc1nsc(NC(=O)c2ccc(COc3ccc(C)cc3)o2)n1,4.45%
5,Cc1[nH]c2ccc(C(=O)N3CCN(C)CC3)cc2c1C,28% (active)
6,CC(C)(C)c1ccc(C(=O)NCCC(=O)NCc2ccco2)cc1,6.14%
7,COCCCNC(=S)N1CCCC(c2nc3cc(C)c(C)cc3[nH]2)C1 (stereo unspecified),13.5%
8,CCCc1nc2oc3c(OCC)ncnc3c2c2c1COC(C)(C)C2,-2.02%
9,NC(=O)c1nsc(C(=O)N(CCCN2CCOCC2)C(C(=O)NC2CCCCC2)c2ccc(Cl)cc2)c1N (stereo unspecified),0.533%
10,O=C(Nc1c2c(nc3ccccc13)CCCC2)c1ccccc1Br,-2.17%
11,CCC(=O)OCCNc1nc(-c2ccccc2)nc2ccccc12,1.39%
12,O=C(CNC(=O)c1ccc(Br)o1)NCC1CCCO1 (stereo unspecified),-2.05%
13,CSc1nc(O)c(Cc2ccccc2)c(=O)[nH]1,-3.85%
14,c1ccc2c(c1)CSc1sccc1C2=C1CCNCC1,-3.55%
15,COC(CNC(=O)c1ccc2c(c1)ncn2-c1cc(C)cc(C)c1)OC,-5.14%
16,Cc1ccc(-c2noc(CSc3nnc(-c4ccccc4)n3C)n2)cc1,-0.58%
17,CC1CCCC(C)N1/N=C/c1ccccc1OC(F)F (stereo unspecified),7.52%
18,Cn1nc(-c2ccc(Cl)cc2)c2cc(C(=O)NCc3ccco3)sc21,-3.6%
19,Oc1ccc2ccccc2c1N=Nc1nccs1,11.4%
20,Cc1ccc(C(=O)NC(=S)NCc2cccnc2)cc1,18.8%
21,CCCNC(=O)Nc1ccccc1C(=O)Nc1ccc(OC)cc1,2.17%
22,C/C(=N\NC(=O)c1ccc2ccccc2c1)c1cccnc1,34.4% (active)
23,O=C(/C=C/NCc1ccc(F)cc1)c1ccccc1,53.1% (active)
24,O=C(O)c1ccccc1-c1ccccc1C(=O)NCc1cccnc1,-0.956%
25,CN(C)Cc1ccc(F)cc1Sc1cc(Cl)ccc1Cl,-1.42%
26,CC(C)CC(CCc1ccccc1)OS(N)(=O)=O (stereo unspecified),2.53%

row,Compound,max response
1,O=C(CC1C(=O)NCCN1Cc1ccc(-c2ccccc2)cc1)NCC1CCOCC1 (stereo unspecified),-0.46%
2,O=C(Nc1nc(-c2ccc3c(c2)OCO3)cs1)c1ccncc1,21% (active)
3,Cc1cccnc1CC(C)NC(=O)c1cc(COc2cncc(Cl)c2)on1 (stereo unspecified),32.7% (active)
4,COc1ccc2cc(C(=O)C3CCCN(C(=O)c4sc(C)nc4C)C3)ccc2c1 (stereo unspecified),15.7%
5,CC(C)CCC(C)NC(=O)c1ccc2nccnc2c1 (stereo unspecified),53.8% (active)
6,O=C(CCOc1ccccc1)NCc1ccccc1,-2.09%
7,CCN(CC)C(=O)N1CCN(C(=O)c2ccc(C)cn2)CC1,27.2% (active)
8,Cc1ccc(Cl)cc1N1CCN(C(=O)c2cccc3c(=O)c(C)c(-c4ccccc4)oc23)CC1,3.64%
9,COc1cccc(OCc2cc(/C=N/NC(=O)c3nc(Cl)c(Cl)c(N)c3Cl)ccc2OC)c1,-1.62%
10,COc1ccc(C(=O)NC2(C(F)(F)F)NC(=O)N(CCCc3ccccc3)C2=O)c(OC)c1OC (stereo unspecified),10.5%
11,CCN(CC)CCCNC(=S)N(CCO)Cc1cc2cc3c(cc2[nH]c1=O)OCO3,-1.33%
12,COc1ccc(OC)c(NC(=O)CN(Cc2ccc(Cl)cc2)S(C)(=O)=O)c1,-2.07%
13,CC(CN1CCOCC1)c1ccccc1 (stereo unspecified),2.67%
14,Cc1ccc(F)c(NC(=O)CCc2ccccc2)c1,33% (active)
15,Cc1nc2ccc(C(=O)N3CCSCC3)cc2s1,11.3% (active)
16,O=[N+]([O-])c1cc(S(=O)(=O)CCCN2CCOCC2)ccc1F,-6.03%
17,Cc1ccc(S(=O)(=O)c2c[nH]c3ccc(Cl)cc3c2=O)cc1,-0.873%
18,CCC1C=C(c2ccccc2)C=CN=C1N(CC)CC (stereo unspecified),-0.252%
19,COc1ccc(-c2ccc(C3C4C=CCCC4(C)C(=O)N3Cc3ccccc3)c(F)c2)cc1OC (stereo unspecified),12.4%
20,Cc1ccc(NC(=O)c2oc(=O)c3ccccc3c2-c2ccccc2)c(C)c1,-5.99%
21,CC1CCN(C(=O)Cn2cc(C(=O)c3ccco3)c3ccccc32)CC1,23% (active)
22,C/C(CC(=O)Nc1cccc(F)c1)=N\NC(=O)C(=O)NC1CCCCC1,12.1% (active)
23,NC(=O)C1CCN(C(=O)CC2C(=O)NCCN2Cc2cccc(Oc3ccccc3)c2)CC1 (stereo unspecified),-2.74%
24,CS(=O)(=O)N1CCN(C(=O)Cc2ccccc2)CC1,-2.32%
25,Cc1cc(O)c(NC(=O)c2ccc(C)c([N+](=O)[O-])c2)cc1C,40.4% (active)
26,COc1cccc(C(=O)N2CCC(n3nccc3NC(=O)C3CCOC3)CC2)c1 (stereo unspecified),2.44%

row,Compound,max response
1,O=C(Cn1cnc2c(cnn2-c2ccc(F)cc2)c1=O)NCCc1ccccc1,-1.32%
2,O=C(Nc1cccc(NC(=O)c2ccco2)c1)c1cnccn1,6.96%
3,C/C(=N\N(C)C)c1ccc(OCCOc2ccc([N+](=O)[O-])cc2)cc1,10.2%
4,Cc1nc(NC(=O)c2cccc(Cl)c2)sc1-c1csc(Nc2cccc(Cl)c2)n1,-1.16%
5,CCc1cccc(C)c1NS(=O)(=O)c1c(C)nc2sccn2c1=O,-1.71%
6,CCC(=O)N1c2ccccc2NC2=C(C(=O)CCC2)C1c1ccco1 (stereo unspecified),-5.4%
7,O=C1OC(/C=C/c2ccccc2)=NC/1=C/c1ccco1,-1.15%
8,O=C(c1cc(-c2ccc(O)cc2)on1)N1CCOCC1,27.7% (active)
9,COc1ccc(/C=C/C(=O)c2cc(Br)ccc(=O)c2O)cc1,-1.31%
10,Cc1cc(Nc2ccccc2)n(CCC#N)n1,-3.59%
11,O=C(COc1ccccc1)N1CCc2ccccc2C1,28.7% (active)
12,CC(C)c1ccc(N(C(=O)c2ccco2)C(C(=O)NC2CCCC2)c2cccnc2)cc1 (stereo unspecified),-5.72%
13,O=C1c2ccccc2C(=O)C1c1ccccc1F,-5.87%
14,Cc1ccc(Nc2nnc(SCc3ccccc3)s2)cc1,24.5% (active)
15,O=C(COc1cc2oc(=O)c3c(c2cc1Cl)CCC3)NCCCN1CCOCC1,6.01%
16,COCCNC(=S)c1ccc(OC)cc1,5.78%
17,CN(c1ccccc1)c1ccc([N+](=O)[O-])c2nonc12,12% (active)
18,COc1ccc(OCC(=O)NNC(=O)c2cccc(C)c2)cc1,-1.89%
19,COc1cc(NC(=S)NNC(=O)CC(C)C)c(OC)cc1Cl,-6.7%
20,COc1ccc(-c2cc(C(=O)NCc3ccco3)no2)cc1OC,8.2%
21,O=C(NCc1ccccn1)[C@]1(C(F)(F)F)C[C@H](CCc2ccccc2)CCCO1,-4.95%
22,COC(=O)c1ccc(NCC(=O)N2CCCCCC2)cc1,19.4% (active)
23,O=C(c1ccco1)N1CCN(C(=O)c2cc(-c3ccccc3F)no2)CC1,24.9% (active)
